Laboratory results: PubChem BioAssay AID1159580 (chemical genetic matrix, 2015)
Values joined by “and” are separate entries in the source; they are usually repeats but may differ in a detail not shown here. Equal values may be shown once. Screen size: about 5,500 compounds; about 2,000 (36%) were called active. Another 18% or so got no clear call; they are omitted. This is one part of the list. Unmarked numbers belong to inactive results. Cut-off read from the data, not from the text of the source: active = normalized growth mostly below about 0.91 (no sharp cut-off); inconclusive = no clear call, values can overlap the other calls; inactive = mostly above about 0.92.

Experiment: chemical genetic growth profiling, strain panel (AID 1159580);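 note: tested at 20 µM; growth read once vehicle control cultures reached saturation at 30 °C; 1 = growth at the plate median or of vehicle wells; lower values mean less growth of the strain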
Conditions: S. cerevisiae deletion strains, growth OD

In the case of `CN1CCc2cccc3c2C1Cc1ccc(O)c(O)c1-3` (stereo not drawn), the normalized growth (locus YAL013W, strain DEP1, active compounds read low) is reported as 1.01, the normalized growth (locus YAL021C, strain ccr4, active compounds read low) is reported as 0.83 (active) and the normalized growth (locus YAL026C, strain drs2, active compounds read low) is reported as 0.862 (active). For the same compound, the normalized growth (locus YAL030W, strain snc1, active compounds read low) was 0.866 (active), the normalized growth (locus YAL040C, strain CLN3, active compounds read low) was 0.989 and the normalized growth (locus YBL061C, strain skt5, active compounds read low) was 0.865 (active). For the same compound, the normalized growth (locus YBR009C, strain hhf1, active compounds read low) was 0.929, the normalized growth (locus YBR021W, strain FUR4, active compounds read low) was 1.01 and the normalized growth (locus YBR023C, strain chs3, active compounds read low) was 0.85 (active). For the same compound, the normalized growth (locus YBR171W, strain sec66, active compounds read low) was 0.949, the normalized growth (locus YBR229C, strain ROT2, active compounds read low) was 1.01 and the normalized growth (locus YBR231C, strain swc5, active compounds read low) was 0.785 (active). For the same compound, the normalized growth (locus YBR279W, strain paf1, active compounds read low) was 0.924 (active), the normalized growth (locus YCL011C, strain gbp2, active compounds read low) was 0.883 (active) and the normalized growth (locus YCL016C, strain dcc1, active compounds read low) was 0.925. For the same compound, the normalized growth (locus YCL029C, strain bik1, active compounds read low) was 0.995, the normalized growth (locus YCL061C, strain MRC1 (second series), active compounds read low) was 0.611 (active) and the normalized growth (locus YCL069W, strain vba3, active compounds read low) was 0.978. It also gave a normalized growth (locus YCR088W, strain abp1, active compounds read low) of 0.986, a normalized growth (locus YDL005C, strain med2, active compounds read low) of 1.02 and a normalized growth (locus YDL035C, strain GPR1, active compounds read low) of 1.04. The normalized growth (locus YDL040C, strain nat1, active compounds read low) was 0.977, the normalized growth (locus YDL074C, strain BRE1, active compounds read low) was 1.01 and the normalized growth (locus YDL101C, strain DUN1, active compounds read low) was 1.01. It also gave a normalized growth (locus YDL134C, strain PPH21, active compounds read low) of 1.03, a normalized growth (locus YDL185W, strain tfp1, active compounds read low) of 1 and a normalized growth (locus YDL192W, strain arf1, active compounds read low) of 0.997. The normalized growth (locus YDR001C, strain nth1, active compounds read low) was 1.01, the normalized growth (locus YDR069C, strain doa4, active compounds read low) was 0.573 (active) and the normalized growth (locus YDR101C, strain arx1, active compounds read low) was 0.973. For the same compound, the normalized growth (locus YDR137W, strain rgp1, active compounds read low) was 0.996, the normalized growth (locus YDR159W, strain sac3, active compounds read low) was 0.987 and the normalized growth (locus YDR162C, strain NBP2, active compounds read low) was 1.03. For the same compound, the normalized growth (locus YDR195W, strain ref2) was 1.02, the normalized growth (locus YDR297W, strain sur2, active compounds read low) was 0.88 (active) and the normalized growth (locus YDR318W, strain mcm21, active compounds read low) was 0.992. The normalized growth (locus YDR334W, strain swr1, active compounds read low) was 0.873 (active), the normalized growth (locus YDR335W, strain msn5, active compounds read low) was 0.923 and the normalized growth (locus YDR363W, strain ESC2, active compounds read low) was 0.823 (active). For the same compound, the normalized growth (locus YDR388W, active compounds read low) was 0.993, the normalized growth (locus YDR392W, strain spt3, active compounds read low) was 0.534 (active) and the normalized growth (locus YDR502C, strain sam2, active compounds read low) was 0.999. For the same compound, the normalized growth (locus YEL003W, strain gim4, active compounds read low) was 0.942, the normalized growth (locus YEL037C, strain rad23, active compounds read low) was 0.962 and the normalized growth (locus YEL061C, strain CIN8 (second series), active compounds read low) was 0.971. For the same compound, the normalized growth (locus YEL061C, strain CIN8, active compounds read low) was 1.01, the normalized growth (locus YER002W, strain NOP16, active compounds read low) was 0.982 and the normalized growth (locus YER015W, strain faa2, active compounds read low) was 0.784 (active). The normalized growth (locus YER016W, strain bim1, active compounds read low) was 0.979, the normalized growth (locus YER110C, active compounds read low) was 0.985 and the normalized growth (locus YER111C, strain swi4, active compounds read low) was 0.996. For the same compound, the normalized growth (locus YER155C, strain BEM2 (second series), active compounds read low) was 0.861 (active), the normalized growth (locus YER155C, strain BEM2, active compounds read low) was 1 and the normalized growth (locus YER167W, strain BCK2, active compounds read low) was 1.03. For the same compound, the normalized growth (locus YFR010W, strain ubp6, active compounds read low) was 0.882 (active), the normalized growth (locus YGL078C, strain dbp3, active compounds read low) was 0.983 and the normalized growth (locus YGL086W, strain mad1, active compounds read low) was 1. The normalized growth (locus YGL167C, strain pmr1, active compounds read low) was 0.985, the normalized growth (locus YGL173C, strain kem1, active compounds read low) was 0.725 (active) and the normalized growth (locus YGL227W, strain vid30, active compounds read low) was 1.02. It also gave a normalized growth (locus YGL240W, strain doc1, active compounds read low) of 0.929, a normalized growth (locus YGL248W, strain PDE1, active compounds read low) of 1.01 and a normalized growth (locus YGL253W, strain hxk2, active compounds read low) of 0.969. The normalized growth (locus YGR135W, strain pre9, active compounds read low) was 1, the normalized growth (locus YGR229C, strain SMI1, active compounds read low) was 1.02 and the normalized growth (locus YGR252W, strain gcn5, active compounds read low) was 1.01. The normalized growth (locus YHR013C, strain ard1, active compounds read low) was 0.818 (active), the normalized growth (locus YHR027C, strain rpn1, active compounds read low) was 0.826 (active) and the normalized growth (locus YHR030C, strain SLT2, active compounds read low) was 1.01 and 1.02. The normalized growth (locus YHR079C, strain IRE1 (second series), active compounds read low) was 0.994, the normalized growth (locus YHR079C, strain IRE1, active compounds read low) was 1.05 and the normalized growth (locus YHR094C, strain hxt1, active compounds read low) was 0.99. For the same compound, the normalized growth (locus YHR129C, strain ARP1, active compounds read low) was 1.01, the normalized growth (locus YHR142W, strain chs7, active compounds read low) was 0.867 (active) and the normalized growth (locus YHR200W, strain rpn10, active compounds read low) was 0.997. For the same compound, the normalized growth (locus YIL066C, strain RNR3, active compounds read low) was 1.03, the normalized growth (locus YIL073C, strain SPO22, active compounds read low) was 1.03 and the normalized growth (locus YIL125W, strain kgd1, active compounds read low) was 0.989. The normalized growth (locus YIR030C, strain dcg1, active compounds read low) was 1, the normalized growth (locus YJL092W, strain hpr5, active compounds read low) was 0.979 and the normalized growth (locus YJL095W, strain BCK1 (second series), active compounds read low) was 0.906 (active). For the same compound, the normalized growth (locus YJL095W, strain BCK1, active compounds read low) was 0.998 and 1.04, the normalized growth (locus YJL115W, strain asf1, active compounds read low) was 0.999 and the normalized growth (locus YJL129C, strain trk1, active compounds read low) was 1.07. The normalized growth (locus YJL134W, strain LCB3, active compounds read low) was 1, the normalized growth (locus YJL154C, strain vps35, active compounds read low) was 1.01 and the normalized growth (locus YJL164C, strain tpk1, active compounds read low) was 0.874 (active). The normalized growth (locus YJL166W, strain qcr8, active compounds read low) was 0.742 (active), the normalized growth (locus YJL168C, strain set2, active compounds read low) was 0.989 and the normalized growth (locus YJL187C, strain SWE1 (second series), active compounds read low) was 1.01. The normalized growth (locus YJL187C, strain SWE1, active compounds read low) was 0.887 (active), the normalized growth (locus YJR043C, strain POL32, active compounds read low) was 1.03 and the normalized growth (locus YJR066W, strain TOR1, active compounds read low) was 0.989.
